# Assay results as given in PubChem BioAssay AID720507 (National Center for Advancing Translational Sciences (NCATS), 2013).
# Out of some 2,300 compounds screened, about 140 (6.1%) were called active. Roughly 18% stayed inconclusive and do not appear here. These entries were drawn from the full list. A number with no mark means an inactive call. Calls come from the whole dose curve; as a rule, active = well fitted activation curve with a large enough effect; inconclusive = small, poorly fitted or top-dose-only effect; inactive = flat fitted curve, though single readings scatter.
# Molecular target: D(2) dopamine receptor (Homo sapiens) (UniProt P14416)
# Test: qHTS of D3 Dopamine Receptor Agonist: D2 Dopamine Receptor B-arrestin Agonist Counterscreen; note: nearly all actives have a fitted effect of over 70% in size; for activation: % of control where 0% means no effect
# Settings: DiscoveRx PathHunter D2 beta-arrestin, luminescence, 90 min; series mostly up to 76.9 µM; activation: at the top concentration
# From the text: D3 DARs represent a very important target for the treatment of several neuropsychiatric disorders. Indeed, one of the most promising therapeutic applications for the D3 DAR is in the area of addiction and related disorders. […] These findings have been observed with a number of addictive substances including cocaine, amphetamine, nicotine, and alcohol. […] Increased D3 DAR activity can thus lead to neuroprotective and neurorestorative actions in the CNS. […] This assay is used to profile the activity of the identified D3 dopamine receptor agonist against the D2 dopamine receptor. Greater than 10% of the maximum dopamine agonist response is desired for this assay. NIH Molecular Libraries Probe Production Centers Network [MLPCN] NIH Chemical Genomics Center [NCGC] MLPCN Grant: NS064831 Assay Submitter (PI): David Sibley
# DiscoveRx D2 cells were thawed from frozen stock and seeded at 2,100 cells/ 3 uL/well media (DiscoveRx Plating Reagent 2) with MultiDrop Combi dispenser (Thermo Scientific, Logan, UT) onto white tissue culture treated 1536-well Aurora plates (Brooks Automation, Chelmsford, MA) and allowed to attach overnight at 37 deg C, 5% CO2. Next, 23 nL/well of compound solutions in DMSO were added with a pintool transfer (Kalypsis, San Diego, CA). […] The rest of the plate was dispensed with buffer only, 1 uL/well as well. The cells were stimulated by compounds or dopamine control for 90 minutes at 37 deg C, 5% CO2, after which 1.5 ul/well of DiscoveRx detection reagent was added with BioRAPTR FRD dispenser. The detection reagent was prepared by mixing of Galacton Star Substrate, Emerald II solution and PathHunter buffer (supplied by the assay kit) together at 1:5:19 proportion accordingly just prior to dispensing. The plates were incubated at ambient temperature for 1 hour and then the luminescent signal was read on ViewLux plate reader (PerkinElmer, Waltham, MA).
# Potency is the fitted concentration of half-maximal effect.
# Chain of D(2) dopamine receptor (Homo sapiens) (P14416 whole entry, looked up): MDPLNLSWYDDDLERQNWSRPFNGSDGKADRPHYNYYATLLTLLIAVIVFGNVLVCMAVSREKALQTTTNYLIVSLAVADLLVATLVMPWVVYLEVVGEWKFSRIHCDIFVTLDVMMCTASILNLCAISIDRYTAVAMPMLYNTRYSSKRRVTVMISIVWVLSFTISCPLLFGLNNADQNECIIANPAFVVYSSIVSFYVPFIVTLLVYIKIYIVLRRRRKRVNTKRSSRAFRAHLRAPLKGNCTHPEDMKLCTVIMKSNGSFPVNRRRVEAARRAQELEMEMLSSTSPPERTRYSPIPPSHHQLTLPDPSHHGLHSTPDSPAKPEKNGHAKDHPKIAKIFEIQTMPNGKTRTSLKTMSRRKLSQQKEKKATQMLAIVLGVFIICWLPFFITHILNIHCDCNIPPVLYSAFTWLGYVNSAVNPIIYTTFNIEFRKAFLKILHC
Compound,activation [%],Potency
COc1ccc(C2NC(=O)C(=O)/C2=C(\O)c2ccc(Cl)cc2)cc1OC (configuration not stated),-3.12,
Cc1ccc(S(=O)(=O)N2CC(O)C[C@H]2C(=O)OCC(=O)Nc2ccc(N3CCOCC3)cc2)cc1C (some centres not stated),-1.51,
O=C(Nc1cccc(-c2nc3ccccc3[nH]2)c1)c1ccc(C(=O)Nc2cccc(-c3nc4ccccc4[nH]3)c2)cc1,4.47,
CC[C@H](C)C(=O)N[C@H]1CCCN1C(=O)/C=C/c1ccccc1,-0.497,
NS(=O)(=O)c1ccc(CCNC(=O)NC2CCCCC2)cc1,-4.01,
Cc1ccc(O)c(-c2cc(C(=O)Nc3c(C)n(C)n(-c4ccccc4)c3=O)[nH]n2)c1,-2.19,
CC(C)CCN1CCN(Cc2cn[nH]c2C2CCCCC2)CC1CCO (configuration not stated),3.55,
O=C(CSC1CC(=O)N(CCc2ccccc2)C1=O)Nc1ccc(Cl)cc1 (configuration not stated),5.18,
Cc1c(CN2CC[C@@H](N3CCN(c4ccccn4)CC3)[C@H](O)C2)[nH]c2ccc(F)cc12,,28.2 µM (active)
CN(C)CCOC(=O)C(c1ccccc1)C1(O)CCCC1 (configuration not stated),-3.98,
O=C(c1ccc2c(c1)OCCO2)C1CCN(S(=O)(=O)c2cccc(F)c2)CC1,1.28,
O=C(NC1CCCCC1)c1ccc2c(=O)n(CC3CCCO3)c(=O)[nH]c2c1 (configuration not stated),10.1,
CS/C(=C\C(=O)c1ccco1)Nc1ccccc1Cl,6.85,
O=C(NC(=O)c1ccccc1)Nc1ccccc1O,3.31,
CC(=O)Nc1ccc(OCC(O)CN2CCN(c3ccccc3Cl)CC2)cc1 (configuration not stated),18.5,
C/C(=N\NC(=S)NC1CCCCC1)c1ccc(C)o1,17.6,
O=C(CC1NCCc2ccccc21)Nc1cccc(Cl)c1 (configuration not stated),-6.22,
CCOC(=O)[C@H]1[C@H]2COc3ccc(C)cc3[C@@H]2N2C(=O)CN(Cc3ccc(F)cc3)C(=O)[C@@]12C,5.21,
Cc1cccc(OCC(=O)NCC(=O)N/N=C/c2ccc(N(C)C)cc2)c1,-2.06,
O=C1c2ccccc2S(=O)(=O)N1CC(O)Cn1c2ccccc2c2ccccc21 (configuration not stated),6.97,
CC(C)c1ccc(OCC(O)CN2CCN(c3ccccn3)CC2)cc1 (configuration not stated),,39.8 µM (active)
CN1CCN(S(=O)(=O)c2cccc(C(=O)Nc3sccc3C#N)c2)CC1,-0.355,
O=C(COc1coc(CN2CCN(c3ccccc3)CC2)cc1=O)Nc1ccccc1F,18.8,
OC(COc1ccc2c(c1)CCC2)CN1CCN(c2cccc(Cl)c2)CC1 (configuration not stated),27.5,
Cc1c(C(=O)Nc2cccc(-c3nnc4n3CCCCC4)c2)oc2ccccc12,-2.93,

Compound,activation [%],Potency
Cc1n[nH]c(C)c1S(=O)(=O)N1CCCC(C(=O)NCC2COc3ccccc3O2)C1 (configuration not stated),0.0237,
O=C(CN1CCN(c2ccccn2)CC1)NC1CCCCC1,8.31,
Cn1c(C(=O)NCCCN2CCN(c3cccc(Cl)c3)CC2)cc2c(=O)n(C)c3ccccc3c21,9.01,
COc1ccc(S(=O)(=O)N2CCSCC2)cc1,-3.27,
O=C(Nc1ccc(F)cc1F)N1CCCN(CCOc2ccccc2)CC1,3.92,
CNCC(O)c1ccc(O)c(O)c1 (configuration not stated),,17.8 µM (active)
O=c1cc(CCl)nc2scc(-c3ccccc3)n12,-4.57,
COc1ccc([C@H]2CC(=O)C=C(c3ccc(CO)cc3)C2)cc1,1.16,
O=C(C1CC(=O)N(c2ccc(F)cc2)C1)N1CCN(c2ccccc2)CC1 (configuration not stated),-2.2,
CCCCC(=O)NNC(=S)NC(=O)C(c1ccccc1)c1ccccc1,-7.08,
Cc1cc(C)c(/C=C2\C(=O)Nc3ccccc32)[nH]1,-6.49,
COC(c1ccccc1)c1nnc(CCC(=O)N2CCN(CCOc3ccccc3)CC2)o1 (configuration not stated),13.2,
COc1ccc(N2CCN(Cc3cc(=O)oc4ccc5ccccc5c34)CC2)cc1,3.24,
CCN(CCCNC(=O)c1ccc2c(c1)NC(=O)CN2C)c1cccc(C)c1,9.85,
Cc1ccccc1OCC(O)CN1CCN(c2ccccn2)CC1 (configuration not stated),7.71,
CCCN(CC(=O)Nc1ccccc1C)C(=O)c1ccc2[nH]c3c(c2c1)CC(C)CC3 (configuration not stated),2.25,
CC(CCc1ccccc1)NCC(O)c1cccc([N+](=O)[O-])c1 (configuration not stated),11.9,
CCn1cc(C(=O)N2CCN(Cc3ccc4c(c3)OCO4)CC2)c2cc(OC)c(OC)cc2c1=O,18.8,
O=C1C=C(c2cccc(Br)c2)C[C@@H](c2ccc(F)cc2)C1,-3.31,
O=C(CCN1CCN(c2ccccc2)CC1)NNC(=S)Nc1ccccc1,25.2,
CCCN1CC=C2C(C#N)=C(N)C(C#N)(C#N)C(c3cc(OC)ccc3OC)C2C1 (configuration not stated),-1.56,
O=C(c1c(F)cccc1F)N1CCN(S(=O)(=O)c2ccc3c(c2)OCCO3)CC1,2.32,
Cc1cc(C)n2nc(C(=O)N3CCN(Cc4ccc5c(c4)OCO5)CC3)nc2n1,10.6,
OCC1(Cc2ccccc2)CCN(Cc2cc3ccccc3o2)CC1,,25.1 µM (active)
CC(C)c1ccc2c(c1)c(SC(C)(C)C)c(CC(C)(C)C(=O)O)n2Cc1ccc(Cl)cc1,11.4,

Compound,activation [%],Potency
O=C(Nc1cccnc1Cl)c1cc(-c2cccc(Cl)c2)on1,-2.13,
CN(CCO)S(=O)(=O)c1ccc2c(c1)C(=O)c1cc(S(=O)(=O)N(C)CCO)ccc1-2,-1.49,
CC(=O)OC(C)C[N+](C)(C)C (configuration not stated),-1.97,
OCC[C@H]1C[C@H](O)[C@@H](O)[C@]2(Cc3ccccc3CO2)O1,-1.68,
CC(OC(=O)/C=C/c1ccccc1)C(=O)NC1CCCCC1C (configuration not stated),2.72,
CCC(CC)NC(=O)/C=C/c1cccc([N+](=O)[O-])c1,-0.402,
O=C1CC[C@H](O)CCN1[C@H](CSc1ccc(Br)cc1)Cc1ccccc1,0.237,
O=C(c1ccco1)N1CCN(Cc2cccc(C(F)(F)F)c2)CC1,,31.6 µM (active)
CC(C)(C)C(=O)OCc1nc(-c2ccc(O)c(O)c2)cs1,,28.2 µM (active)
CC(=O)C[C@@H](O)CC(=O)[C@H]1OC(=O)CCCCCCc2ccccc21,-0.828,
O=C(Cc1csc(Nc2nc(=S)[nH]c3ccccc23)n1)NCCCN1CCN(c2cccc(Cl)c2)CC1,-1.51,
COc1cc(OC)c(-n2cc(-c3ccc(Cl)cc3)[nH]c2=O)cc1Cl,-7.23,
CCC(=O)Nc1ccc2c(c1)nc(CCN1CCN(c3ccccn3)CC1)n2C,26.1,
CC(C)(C)n1ncc2c(=O)n(Cc3c(Cl)cccc3Br)cnc21,6.34,
CNC(=O)NC(=O)C(C)N1CCN(C/C=C/c2ccccc2)CC1 (configuration not stated),5.3,
O=C(c1ccccc1)c1ccc(OCC(O)CN2CCCC2)cc1 (configuration not stated),-1.06,
CC1(C)CC(=O)C=C(c2ccc3ncccc3c2)C1,-1.87,
c1ccc(-c2cnc(CN3CCN(c4ccccc4)CC3)o2)cc1,9.03,
Cc1ccc(CN2CCN(c3ncccn3)CC2)c(C)c1,,50.1 µM (active)
Cc1ccccc1Nc1nc(N)nc(CN2CCN(c3ccccn3)CC2)n1,-0.216,
NS(=O)(=O)c1ccc(CCNS(=O)(=O)c2cccc3cccnc23)cc1,-1.71,
CCC(=O)c1ccc(OCC(=O)Nc2ccc(N3CCCCC3)cc2)cc1,-0.473,
CC(=C1C(=O)c2ccccc2C1=O)N1CCN(c2ccccn2)CC1,24.7,
O=C(O[C@H]1[C@H](Cc2ccccc2)NS(=O)(=O)[C@H]2C[C@@H]3C=C[C@]12O3)c1ccc([N+](=O)[O-])cc1,-0.26,
COc1cccc(NC(=O)C2CCCN(c3ncnc4c3nc3n4CCCCC3)C2)c1 (configuration not stated),-3.08,

Compound,activation [%],Potency
O=c1oc(-c2ccccc2NS(=O)(=O)c2ccc(Cl)cc2)nc2ccccc12,-0.237,
Cc1cccc(C)c1NC(=O)CNC(=O)c1ccc2c(c1)OCCO2,-1.89,
OC(COCc1ccco1)CN1CCN(c2ccccc2)CC1 (configuration not stated),18.6,
O=C(CN1CCN(S(=O)(=O)c2cc(Cl)ccc2Cl)CC1)c1ccc(O)c(O)c1,13.6,
COc1ccc([C@H]2CC(=O)C=C(c3ccc(OC(F)(F)F)cc3)C2)cc1OC,20.6,
Cc1cnc(C(=O)N2CCCC(N3CCN(c4ccccc4F)CC3)C2)cn1 (configuration not stated),21.8,
CCC(=O)Nc1ccc(C(=O)N2CCN(C(=O)c3ccco3)CC2)cc1,-1.66,
Cc1cc(C(=O)NNC(=O)c2ccccc2O)c(C)o1,-1.85,
CN1CCC(CN)(N2CCN(c3ccccc3)CC2)CC1,11.1,
COc1ccc(NC(C)=O)cc1NC(=O)CN1CCN(c2ccccn2)CC1,11.8,
Cn1c(=O)c(=O)n(C)c2cc(S(=O)(=O)NCCN3CCN(c4ccccc4F)CC3)ccc21,21.6,
O=C(CCn1c(=O)[nH]c2ccccc2c1=O)NCCCN1CCN(c2cccc(Cl)c2)CC1,12.8,
COc1ccc(CC(NC(C)=O)C(=O)N2CCN(C(=O)Nc3cccc(Cl)c3)CC2)cc1OC (configuration not stated),-3.65,
CCn1c(=O)n(CC)c2cc(N3CCCC3)c(NC(=O)c3ccccc3Br)cc21,2.89,
O=C(OCc1nc2ccccc2[nH]1)C1CCCCC1,10.5,
Nc1nonc1-n1nnc(C(=O)N/N=C/c2ccc(Cl)cc2)c1-c1ccc2c(c1)OCO2,13.9,
O=C(CCN1CCN(C/C=C/c2ccccc2)CC1)Nc1ccccc1Cl,18.6,
O=C(CCCn1c(=O)[nH]c2cc(Cl)ccc2c1=O)NCCN1CCN(c2ccccc2)CC1,10.7,
O=C(CN1CCN(c2ncccn2)CC1)Nc1ccccc1C(F)(F)F,17.1,
O=S(=O)(c1ccc(F)cc1)N1CC=C(c2ccccc2)CC1,1.2,
O=C1c2cccc3cccc(c23)N1CN1CCN(c2ccccn2)CC1,21.1,
Cc1c(CC(=O)N2CCN(C(=O)C3COc4ccccc4O3)CC2)c(=O)oc2c(O)c(O)ccc12 (configuration not stated),,31.6 µM (active)
